Experimental data published in PubChem BioAssay.
For part of these data: Potency and affinity values are given separately. Calls of active or inactive are those of the source. A call without a number means that no potency is given here. Unless noted, the limit is not given here; nearly all actives have IC50 up to about 0.98 µM.

tested on: not listed separately; experiment: inhibition of 3D7 malaria parasite growth – strain 3D7 (AID 2306; call rule not given here); conditions: P. falciparum 3D7 erythrocytic growth, LDH absorbance, 72 h; at 2 µM; hits give high values

| Structure (SMILES) | growth inhibition |
| --- | --- |
| CC(Cc1ccc(CN(CC(N)=O)Cc2ccc(CC(C)NCCc3cccc(Cl)c3)cc2)cc1)NCCc1cccc(Cl)c1 (stereo not given) | 95% (active) |
| CCC1CCCCN1S(=O)(=O)c1ccc(OC)c(N2CCN(C(=O)C(Cl)(Cl)Cl)CC2)c1 (stereo not given) | 89% (active) |
| Cc1cc2ncn(-c3ccnc(N4CCN(CCCN5CCCC5)CC4)n3)c2cc1C | 100% (active) |

target: Calcium-dependent protein kinase 1 (Plasmodium falciparum (isolate 3D7)) (UniProt P62344); experiment: PfCDPK1 kinase inhibitors, biochemical, TCAMS library (AID 1159585); conditions: recombinant PfCDPK1, Kinase-Glo ATP depletion luminescence;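 also: inhibitors leave more ATP so luminescence rises with inhibition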
Sequence (P62344 whole entry, looked up): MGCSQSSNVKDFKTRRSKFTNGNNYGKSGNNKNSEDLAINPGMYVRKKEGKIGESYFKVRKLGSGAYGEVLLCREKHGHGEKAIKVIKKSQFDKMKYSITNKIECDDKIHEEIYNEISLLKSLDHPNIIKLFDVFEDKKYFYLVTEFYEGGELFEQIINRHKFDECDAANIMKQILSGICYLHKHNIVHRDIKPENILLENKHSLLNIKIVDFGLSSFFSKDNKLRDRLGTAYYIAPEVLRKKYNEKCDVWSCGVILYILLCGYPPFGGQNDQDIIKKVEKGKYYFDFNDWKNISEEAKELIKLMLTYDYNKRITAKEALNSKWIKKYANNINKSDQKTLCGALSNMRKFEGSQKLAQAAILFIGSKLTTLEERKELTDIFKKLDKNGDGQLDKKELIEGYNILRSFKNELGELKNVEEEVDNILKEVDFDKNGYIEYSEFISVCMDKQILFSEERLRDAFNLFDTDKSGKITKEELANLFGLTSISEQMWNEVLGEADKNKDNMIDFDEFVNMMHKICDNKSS

| Structure (SMILES) | outcome |
| --- | --- |
| Cc1cc(-c2cccc(CNCCc3ccc(Cl)cc3)c2)cnc1N | inactive |
| CCCCCCN1CCN(Cc2cccc(NC(=O)c3cccc(OCC)c3)c2)CC1 | inactive |
| CCOc1ccc(Br)cc1/C=C/C(=O)Nc1ccc2c(c1)CN(C)CCC2 | inactive |
| O=C(CN1CCN(C(=O)c2ccco2)CC1)Nc1ccc(Br)cc1Cl | inactive |
| FC(F)(F)c1ccc2nc(-c3ccc(-c4ccc(CNCC5CCCO5)cc4)cc3)[nH]c2c1 (stereo not given) | inactive |
| CC[C@H](NC(=O)c1ccc(NC(=O)OC(C)(C)C)cc1)C(=O)N[C@@H](CO)C(=O)NCCCCc1ccccc1 | inactive |
| Cc1cccc(C(=O)Nc2ccnc(N3CCC(N(C)Cc4cccc(O)c4)CC3)c2)c1 | inactive |
| CCCSc1nc2c(c(=O)n1CCc1ccccc1)C1(CCCC1)Cc1ccccc1-2 | inactive |
| COc1ccc2c(NN=Cc3cccnc3)ccnc2c1 | inactive |
| Cc1cc(N[C@@H](CC(C)C)C(=O)NCc2cccc(F)c2)nc(NCC2CCCCC2)n1 | inactive |
| CN1CCCN(Cc2ccc(-c3ccc(NC(=O)c4ccc(C#N)cc4)cc3)cc2)CC1 | inactive |
| O=C(N[C@@H](CC1CCCCC1)C(=O)NCCN1CCCC1)c1ccc(O)c(-c2ccc(Cl)c(Cl)c2)c1 | inactive |
